Measured values as given in PubChem BioAssay (Tox21).
Inconclusive results are not listed. Active and inactive are the calls of the source. Calls follow the shape of the dose curve; as a rule, active = well fitted curve in the direction sought with a large enough effect in the repeat runs; inconclusive = weak or mixed curves; inactive = no such curve, though single readings can be large; an effect the other way counts as inactive or inconclusive.

Legend:
[1] = qHTS assay to identify small molecule agonists of the RXR signaling pathway - cell viability counter screen (AID 1159529); also: nearly all actives have a fitted effect of over 50% in size; also: potency is read from the fitted curve at half-maximal effect; as to activity change, negative = cytotoxicity: series mostly up to about 77 µM
Procedure, shortened: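 Luminescence from CellTiter-Glo (30 min, RT) measured viability in the same wells as the beta-lactamase reporter readout. Cells: GeneBLAzer RXR-alpha HEK 293T, 2% charcoal-stripped FBS. Compound exposure 16 hr, 37 C.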

[2] = qHTS assay to identify small molecule antagonists of the retinoid acid receptor (RAR) signaling pathway - cell viability counter screen (AID 1159551); also: nearly all actives have a fitted effect of over 35% in size
Procedure, shortened: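 Following overnight attachment, C3RL4 reporter cells received DMSO-dissolved compounds and then retinol (1 uM final). Six hours later at 37 C, ATP content was measured by CellTiter-Glo luminescence.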

[3] = qHTS assay to identify small molecule antagonists of the retinoic acid receptor (RAR) signaling pathway (AID 1159552; also: nearly all actives have a fitted effect of over 50% in size; also: potency is read from the fitted curve at half-maximal effect)
Procedure, shortened: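 Luminescence from a RARE luciferase reporter in C3RL4 cells served as read-out. Cells received compounds together with 1 uM final retinol and incubated 6 hr at 37 C before detection reagent was added for 30 min at room temperature.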

[4] = qHTS assay to identify small molecule agonists of the retinoic acid receptor (RAR) signaling pathway (AID 1159553); also: potency is read from the fitted curve at half-maximal effect
Procedure, shortened: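 Cell line C3RL4, RARE luciferase reporter. Treatment: compounds in DMSO, 6 hr, 37 C, 5% CO2, after overnight plating. Detection: luminescence, 30 min RT after reagent.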

[5] = qHTS assay to identify small molecule antagonists of the estrogen related receptor (ERR) signaling pathway - cell viability counter screen (AID 1224818);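 also: series mostly up to about 46 µM; viability measured after 17.5 h of compound exposure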
Procedure, shortened: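 Here, ERR cells are plated at 2,000 cells per well, allowed 6 h to attach, and treated with compounds in DMSO for 17.5 h at 37 C. CellTiter-Fluor is then added and fluorescence read after 30 min.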

[6] = qHTS assay to identify small molecule antagonists of the estrogen related receptor signaling pathway with the pleiotropic PPARgamma coactivator (PGC) cell viability counter screen (AID 1224822;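 also: series mostly up to about 46 µM; viability read after 17.5 h compound exposure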)
Text: National Center for Advancing Translational Sciences [NCATS]
NIH Chemical Genomics Center [NCGC]
U.S. Environmental Protection Agency [EPA]
National Institutes of Environmental Health Sciences [NIEHS]
National Toxicology Program [NTP]
U.S. Food and Drug Administration [FDA]
Estrogen related receptors (ERRs), the first orphan nuclear receptors discovered, play an important role in the control of cellular energy metabolism. ERRs are required for high-energy production in response to the environmental challenges. The pleiotropic PPARgamma coactivator (PGC) is a major partner of ERR and a key regulator in energy homeostasis. Together they have been implicated in the etiology of metabolic disorders such as Type 2 diabetes and metabolic syndrome. ERR-alpha was also identified as an adverse marker for breast cancer progression; ERR-alpha-positive tumors have a poor prognosis. To screen and to identify environmental compounds that perturb the ERR and PGC/ERR signaling pathways could provide valuable information for potential therapeutic or preventive measures in the treatment of metabolic disease. To differentiate true PGC/ERR antagonists or agonist from cytotoxic substances, the assay is multiplexed with cell viability assay.
Tox21 Assay Protocol Summary:
The PGC/ERR cells were dispensed at 2,000 cells/5 ul/well in 1536-well white plates using a Multidrop dispenser. After the assay plates were incubated at a 37 C/5% CO2 incubator for 6 hours, 23 nL of compounds dissolved in DMSO, positive and negative controls or DMSO only was transferred to the assay plate by a pin tool. The plates were incubated at 37 C for 17.5 hours. 1 ul/well of CellTiter-Fluor reagent was added into the assay plates using a Flying Reagent Dispenser. After 30 min incubation at 37 C/5% CO2, the fluorescence intensity in the plates was measured using a ViewLux plate reader.
% is scaled to controls: 0 for no effect and ±100 for the full control effect.

O=c1[nH]c2cc(Cl)ccc2n1C1CCNCC1
inactive: Potency [1] | Potency [2] | Potency [3] | Potency [4]

CCOP(=O)(Sc1ccccc1)Sc1ccccc1
inactive: Potency [1] | Potency [2] | Potency [4]
active: Potency [3] 48.6 µM

CC1(C)[C@H](/C=C2\CCSC2=O)[C@@H]1C(=O)OCc1coc(Cc2ccccc2)c1
inactive: Potency [1] | Potency [2] | Potency [3] | Potency [4]

CC1CN1 (configuration not stated)
inactive: Potency [1] | Potency [2] | Potency [3] | Potency [4]

Oc1ccc([C@H]2CNCc3c2ccc(O)c3O)cc1O
active: Potency [4] 23.7 µM
inactive: Potency [1] | Potency [2] | Potency [3]

CN1C(=O)[C@@H](NC(=O)c2cc3ccccc3[nH]2)N=C(c2ccccc2)c2ccccc21
inactive: Potency [1] | Potency [2] | Potency [3] | Potency [4]

CCCCON=O
inactive: Potency [1] | Potency [2] | Potency [3] | Potency [4]

COc1nc(C)nc(NC(=O)NS(=O)(=O)c2ccccc2Cl)n1
inactive: Potency [1] | Potency [2] | Potency [3] | Potency [4]

CCNc1nc(NC(C)C(C)C)nc(SC)n1 (configuration not stated)
inactive: Potency [1] | Potency [2] | Potency [3] | Potency [4]

CC(C)c1c(CN(C)C(C)Cc2ccccc2)n(C)n(-c2ccccc2)c1=O (configuration not stated)
inactive: Potency [1] | Potency [2] | Potency [3] | Potency [4]

COC(=O)C(C)N(C(=O)c1ccco1)c1c(C)cccc1C (configuration not stated)
inactive: Potency [1] | Potency [2] | Potency [4]

CC1(C)C(C=C(Cl)Cl)C1C(=O)OC(C#N)c1ccc(F)c(Oc2ccccc2)c1 (configuration not stated)
inactive: Potency [1] | Potency [2] | Potency [3] | Potency [4]

CNC(=O)CSP(=O)(OC)OC
inactive: Potency [1] | Potency [2] | Potency [3] | Potency [4]

C[N+]1(C)[C@@H]2CC[C@H]1CC(OC(=O)C(CO)c1ccccc1)C2 (some centres not stated)
inactive: Potency [1] | Potency [2] | Potency [3] | Potency [4]

CCN(CC)C(=O)N[C@@H]1C=C2c3cccc4[nH]cc(c34)C[C@@H]2N(C)C1
inactive: Potency [1] | Potency [2] | Potency [3] | Potency [4]

Cc1cc2c3c(c1)C(c1ccccc1)=N[C@@H](NC(=O)c1ccncc1)C(=O)N3CC2
inactive: Potency [1] | Potency [2] | Potency [3] | Potency [4]

Nc1c(Cl)c(Cl)c(Cl)c(Cl)c1Cl
inactive: Potency [1] | Potency [2] | Potency [3] | Potency [4] | Potency [5] | Potency [6]

O=C(Nc1ccc(F)cc1F)c1cccnc1Oc1cccc(C(F)(F)F)c1
inactive: Potency [1] | Potency [2] | Potency [3] | Potency [4]

O=C(NC(=O)c1ccccc1Cl)Nc1ccc(OC(F)(F)F)cc1
inactive: Potency [1] | Potency [2] | Potency [3] | Potency [4]

C#CC1(O)CCCCC1
inactive: Potency [1] | Potency [2] | Potency [3] | Potency [4]

C[C@@H]1CC2=CC(=O)CC[C@@H]2[C@H]2CC[C@@]3(C)[C@@H](CC[C@]3(C)O)[C@@H]21
inactive: Potency [1] | Potency [2] | Potency [4]

COC(=O)c1cc(Oc2ccc(Cl)cc2Cl)ccc1[N+](=O)[O-]
inactive: Potency [1] | Potency [2] | Potency [3] | Potency [4]

Clc1cc(Cl)c(-c2cc(Cl)c(Cl)cc2Cl)cc1Cl
inactive: Potency [1] | Potency [2] | Potency [3] | Potency [4]

S=C=Nc1ccccc1
active: Potency [4] 70.8 µM
inactive: Potency [1] | Potency [2] | Potency [3]

CCCCC(CC)COC(=O)OOC(C)(C)C (configuration not stated)
inactive: Potency [1] | Potency [2] | Potency [3] | Potency [4]

O=S(=O)(O)F
inactive: Potency [1] | Potency [2] | Potency [3] | Potency [4]

Clc1c(Cl)c(Cl)c(Cl)c(Cl)c1Cl
inactive: activity change, negative = cytotoxicity [1] 0.339% [at 6.97 µM] | activity change, negative = cytotoxicity [2] 0.805% [at 8.39 µM] | activity, negative = inhibition [3] 2.67% [at 8.39 µM] | activation [4] -1.82% [at 8.36 µM]

Nc1ccc(Cl)cc1C(=O)c1ccccc1F
inactive: Potency [1] | Potency [2] | Potency [4]

FC(F)C(F)(F)OCC(Cn1cncn1)c1ccc(Cl)cc1Cl (configuration not stated)
active: Potency [1] 48.7 µM | Potency [3] 24.2 µM
inactive: Potency [4]

O=NN(CCO)CCO
inactive: Potency [1] | Potency [3] | Potency [4]
